YB-1 expression: YB-1 expression inhibition; 0.37% of 30,000 active; AID 434959; U2OS, qRT-PCR YB-1 vs CDIP delta delta Cp, 16 h; active compounds read high; zero = DMSO, each unit about twofold; delta delta Cp (YB-1 minus CDIP) (no concentration beside the values);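 active means delta delta Cp rounded down to an integer at or above 3, about 3 SD of DMSO wells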;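 further: higher means less YB-1 transcript or more CDIP transcript relative to DMSO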
PD-1 reversal: activators reversing PD-1 mediated T-cell inhibition. 29,000 tested, under 10 active. primary human CD4 T cells, PD-L1 beads, CellTiter-Glo 96 h. activation, % (test concentration not listed); call rule not given here
ROS inducer: inducers of reactive oxygen species in cancer cells; U2OS ROS induction, H2DCF-DA fluorescence; ROS induction (% of piperlongumine), % at 10 µM; 2% of 46,000 active; AID 624156; in the data active means ROS induction above about 79%, passing the limit was not always enough; inconclusive means no clear call, values can overlap the other calls
Each line names hits and unclear results; the compound was inactive in the other large screens. Rows were chosen to be rich in hits. Some 2.3% of all compounds tested hit in one or more screens of this group.

C[C@H]1CN([C@@H](C)CO)C(=O)c2cccc(NC(=O)Nc3ccccc3)c2O[C@@H]1CN(C)Cc1ccc(Oc2ccccc2)cc1	none (no result: PD-1 reversal)
CN(C)c1ccc(C(=C2C=CC(=[N+](C)C)C=C2)c2ccc(N(C)C)cc2)cc1	ROS inducer 341 (no result: PD-1 reversal)
O=C1CC(N2C(=O)C3CC=CCC3C2=O)C2COC1O2 (stereo not given)	ROS inducer 91 (no result: YB-1 expression, PD-1 reversal)
C[C@@H]1CN([C@H](C)CO)C(=O)c2cc(NC(=O)C3CCCCC3)ccc2O[C@H]1CN(C)Cc1ccc(Oc2ccccc2)cc1	none
COc1ccc(OCc2nnc3n2N=C(c2ccc(OC)c(OC)c2)C(c2ccccc2)S3)cc1 (stereo not given)	ROS inducer 99.0 (no result: YB-1 expression)
COC(=O)c1ccc(C=Nc2ccc3oc(-c4ccc(C)cc4)nc3c2)cc1	none
C[C@H]1CN([C@@H](C)CO)C(=O)c2cc(NC(=O)C3CCCCC3)ccc2O[C@@H]1CN(C)Cc1ccc(-c2ccccc2)cc1	ROS inducer inconclusive
O=C(c1cc2ccccc2c(=O)o1)N1CCN(C(c2ccccc2)c2ccccc2)CC1	none (no result: YB-1 expression, PD-1 reversal)
C[C@H]1CN([C@@H](C)CO)C(=O)c2cc(NC(=O)Nc3ccc4c(c3)OCO4)ccc2O[C@@H]1CN(C)Cc1ccc(C(F)(F)F)cc1	ROS inducer 94
O=C(O)CCS(=O)(=O)c1nc(-c2ccccc2)cc(C(F)(F)F)n1	none (no result: YB-1 expression)
O=c1cc(N2CCOCC2)oc2c(-c3ccccc3)cccc12	ROS inducer 85
COC(=O)c1ccc(-c2ccco2)n1Cc1nc(-c2ccccc2F)oc1C	none (no result: YB-1 expression, PD-1 reversal)
C[C@H](CO)N1C[C@H](C)[C@H](CN(C)S(C)(=O)=O)Oc2c(NC(=O)c3cnccn3)cccc2C1=O	YB-1 expression 4.7
COC(=O)C(CC#Cc1ccc2c(c1)[C@]1(C(=O)N2)[C@H](C(=O)N2CCc3cc(OC)c(OC)cc3C2)[C@H]2C(=O)O[C@H](c3ccccc3)[C@H](c3ccccc3)N2[C@@H]1c1ccccc1OCCO)C(=O)OC	none (no result: PD-1 reversal)
C[C@H](CO)N1C[C@H](C)[C@@H](CN(C)C(=O)Nc2ccc(C(F)(F)F)cc2)Oc2ccc(NC(=O)NC3CCCCC3)cc2C1=O	none
COc1ccc(-n2cc(C(=O)NCCN3CCc4ccccc4C3)c3ccccc3c2=O)cc1	none (no result: YB-1 expression, PD-1 reversal)
N#C/C(=C\N1CCC(n2cccc2)CC1)S(=O)(=O)c1ccccn1	none (no result: YB-1 expression, PD-1 reversal)
COc1ccccc1-n1c(C23CC4CC(CC(C4)C2)C3)n[nH]c1=S	none (no result: YB-1 expression, PD-1 reversal)
C[C@@H]1CN([C@H](C)CO)C(=O)Cc2cc(NS(=O)(=O)c3cccs3)ccc2O[C@H]1CN(C)Cc1ccc(-c2ccccc2)cc1	ROS inducer 96
N#CCSc1nc2c(sc3ccccc32)c(=O)n1CCCN1CCOCC1	none (no result: YB-1 expression, PD-1 reversal)
Cc1cc(-n2c(=S)sc3c(=O)n(-c4ccc(F)cc4)c(SCC#N)nc32)ccc1Cl	none (no result: YB-1 expression, PD-1 reversal)
O=C(O)C1C2C=CC(O2)C1C(=O)Nc1ccc(S(=O)(=O)N2CCc3ccccc32)cc1 (stereo not given)	none (no result: YB-1 expression)
C=CCN1Cc2ccccc2[C@@H]2OC(c3ccc(OCCCO)cc3)=N[C@]2(CCS(=O)(=O)c2ccccc2)C1=O	none (no result: PD-1 reversal)
C[C@H](CO)N1C[C@H](C)[C@H](CN(C)C(=O)Nc2ccc(C(F)(F)F)cc2)Oc2ccc(NC(=O)Nc3ccc(F)cc3)cc2C1=O	ROS inducer 96
COc1cccc(-c2nnc(-c3ccccc3)o2)c1	none (no result: YB-1 expression, PD-1 reversal)
C[C@H](CO)N1C[C@H](C)[C@H](CN(C)CC2CC2)OCc2cnnn2CCCC1=O	ROS inducer 137.0 (no result: PD-1 reversal)
C[C@@H]1CN([C@@H](C)CO)C(=O)c2cccc(NC(=O)c3cnccn3)c2O[C@@H]1CN(C)Cc1ccc(Cl)c(Cl)c1	none (no result: PD-1 reversal)
COCCOC(=O)N1C(=O)[C@@]2(c3cc(C#CCC(C(=O)OC)C(=O)OC)ccc31)[C@H](C(=O)N1CCN(c3ncccn3)CC1)[C@H]1C(=O)O[C@H](c3ccccc3)[C@H](c3ccccc3)N1[C@@H]2c1ccc(O)cc1	none (no result: PD-1 reversal)
O=C(O)CCC(=O)Nc1ccc2c(c1)C(=O)NC2=O	none (no result: YB-1 expression)
CC(C)N(C(=O)c1ccc(-c2nnc(-c3ccccc3)o2)cc1)C(C)C	none (no result: YB-1 expression, PD-1 reversal)
CC1OC(OC2C(O)C(CO)OC(O[C@H]3CC[C@@]4(C)C(CC[C@]5(C)C4CC=C4C6CC(C)(C)CC[C@]6(C(=O)OC6OCC(OC7OCC(O)C(O)C7O)C(O)C6O)CC[C@]45C)C3(C)C)C2O)C(O)C(OC2OCC(O)(CO)C2O)C1O (stereo not given in full)	none
O=C(Cn1cnc2c(nnn2-c2cccc(Cl)c2)c1=O)NCC1CCCO1 (stereo not given)	none (no result: YB-1 expression, PD-1 reversal)
CC(C)CC1C(=O)N2CCC[C@H]2C2(O)O[C@](NC(=O)C3C=C4c5cccc6[nH]c(Br)c(c56)C[C@H]4N(C)C3)(C(C)C)C(=O)N12 (stereo not given in full)	none (no result: PD-1 reversal)
O=C(Nc1ccc(S(=O)(=O)Nc2ncccn2)cc1)c1c(Cl)cccc1Cl	none (no result: YB-1 expression)
Cc1cc(C(=O)Nc2cccc3c2O[C@H](CN(C)Cc2ccc(C(=O)Nc4ccccc4N)cc2)[C@@H](C)CN([C@@H](C)CO)C3=O)n(C)n1	ROS inducer 189
O=C(Cc1coc2ccc3ccccc3c12)Nc1cccnc1	none (no result: YB-1 expression)
COC(=O)C1CN(C(=O)/C=C/c2ccccc2)c2ccccc2O1 (stereo not given)	none (no result: YB-1 expression, PD-1 reversal)
C[C@@H]1CN([C@@H](C)CO)C(=O)c2cccc(NC(=O)c3cnccn3)c2O[C@H]1CN(C)Cc1ccc(Cl)c(Cl)c1	ROS inducer 87
COc1ccc(OC)c(NC(=O)c2ccc(N(C)S(=O)(=O)c3ccc(OC)c(OC)c3)cc2)c1	none (no result: YB-1 expression)
C[C@H]1CN([C@@H](C)CO)C(=O)c2cc(NC(=O)C3CC3)ccc2O[C@H]1CN(C)CC1CC1	YB-1 expression 13
Nc1nccc(-c2ccc(NC(=O)Nc3ccccc3)cc2)n1	none (no result: YB-1 expression, PD-1 reversal)
COCCOC(=O)N1C(=O)[C@@]2(c3cc(C#CC4=CCCCC4)ccc31)[C@H](C(N)=O)[C@H]1C(=O)O[C@H](c3ccccc3)[C@H](c3ccccc3)N1[C@@H]2c1ccccc1OCCO	ROS inducer 138.2 (no result: PD-1 reversal)
C[C@H]1CN([C@@H](C)CO)C(=O)c2cccc(NC(=O)Nc3ccccc3)c2O[C@@H]1CN(C)Cc1ccc(Cl)c(Cl)c1	ROS inducer 89
C[C@@H]1CCCCO[C@@H](CN(C)C(=O)Nc2cccc3ccccc23)[C@@H](C)CN([C@H](C)CO)C(=O)c2cc(NC(=O)NC3CCCCC3)ccc2O1	none
NC(=O)COc1ccc(/C=N/NC(=O)CCCCC(=O)NO)cc1	none (no result: PD-1 reversal)
C=C(C(=O)O[C@H]1C/C(C)=C\CC/C(CO)=C\[C@H]2OC(=O)C(=C)[C@H]12)C(O)CO (stereo not given in full)	none
CCN(CC)c1ccc(/C=C/C#N)cc1	none (no result: YB-1 expression, PD-1 reversal)
C=C(C(=O)O[C@H]1C/C=C(/C)C[C@H](O)[C@H]2[C@H](C)C(=O)O[C@@H]2/C=C\1C)[C@@H]1CCC(=C)[C@@H]2C[C@H](O[C@@H]3O[C@H](CO[C@H]4OC[C@](O)(CO)[C@H]4O)[C@@H](O)[C@H](O)[C@H]3O)C(=C)[C@@H]2C1	none
C[C@@H]1CN([C@H](C)CO)C(=O)c2cccc(NC(=O)Nc3ccccc3)c2O[C@@H]1CN(C)Cc1ccc(Cl)c(Cl)c1	none
Cc1ccc(C(=NCc2ccccc2)NC#N)cc1	none (no result: YB-1 expression, PD-1 reversal)
O=C(CCS(=O)(=O)c1nc(-c2ccccc2)cc(C(F)(F)F)n1)Nc1ccc(Cl)cc1Cl	ROS inducer 101 (no result: YB-1 expression)
C[C@@H]1CN([C@@H](C)CO)C(=O)CCCn2nncc2CO[C@H]1CN(C)C(=O)c1ccc2ccn(C)c2c1	ROS inducer 94.0 (no result: PD-1 reversal)
